Assay results published in PubChem BioAssay AID1159580 (chemical genetic matrix, 2015).
The campaign covered roughly 5,500 compounds. About 2,000 (36%) were called active. Not shown: some 18% with an inconclusive outcome. Cut-off read from the data, not from the text of the source: active = normalized growth mostly below about 0.91 (no sharp cut-off); inconclusive = no clear call, values can overlap the other calls; inactive = mostly above about 0.92. Some of the results follow.

Assay: chemical genetic growth profiling, strain panel (AID 1159580);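 note: tested at 20 µM; growth read once vehicle control cultures reached saturation at 30 °C; 1 = growth at the plate median or of vehicle wells; lower values mean less growth of the strain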
Details: S. cerevisiae deletion strains, growth OD

Measured: normalized growth

CC(Oc1ccc(Cl)cc1Cl)C(=O)O (stereo not drawn)
inactive: locus YHR030C, strain SLT2, stronger effect = lower value 0.968 | locus YHR079C, strain IRE1, stronger effect = lower value 0.964 | locus YJL095W, strain BCK1, stronger effect = lower value 0.961 | locus YJR066W, strain TOR1, stronger effect = lower value 0.898 | locus YLR113W, strain HOG1, stronger effect = lower value 0.968 | locus YNL183C, strain NPR1, stronger effect = lower value 0.896 | locus YOR231W, strain MKK1, stronger effect = lower value 0.965 | locus YPL256C, strain CLN2, stronger effect = lower value 0.955
